# In ChEMBL document CHEMBL4513216, “Probing the Open Global Health Chemical Diversity Library for Multistage-Active Starting Points for Next-Generation Antimalarials” (ACS Infect Dis, 2020):
# The campaign covered roughly 65,000 compounds. About 2,100 (3.2%) showed an effect of 50% or more. The median lay at about -52%. For the sample, strong results were picked, then their nearest neighbours and some compounds at random.
# Test system: Plasmodium falciparum
# Test: Screen against P. falciparum Asexual Blood Stage (ABS), at 5uM
# Format: functional, Dd2
# Details: tested at 5 uM
row,SMILES,INHIBITION [%]
1,CS(=O)(=O)N1CCC(Nc2ccnc3ccc(Cl)cc23)CC1,88.6
2,Cc1ncsc1CN1C[C@H](OCc2ccncc2)[C@H]2OCCC[C@H]21,-47.7
3,O=C(CN1CCCC(c2ccn[nH]2)C1)Nc1nncs1 (stereo unspecified),89.1
4,Cc1ccccc1C1(CN)CCOCC1,36.4
5,CN(Cc1cc(Cl)cc2cccnc12)CC1CCN(CCO)CC1,88.7
6,c1cc(CO[C@H]2CC[C@H]3[C@H]2OCCN3Cc2nccs2)ccn1,-84.3
7,COc1cccc(Cn2cc(C3=CCN(CC(=O)N(C)C)CC3)cn2)c1,-27.6
8,c1ccc(OC[C@H]2CCC[C@]23CN(Cc2nccs2)CCO3)nc1,6.16
9,Cc1n[nH]c(C)c1CC(=O)N1CCCN(C)C2(CCN(C)CC2)C1,-107
10,COc1ccc(-c2ccoc2)cc1CNC1CCCC1,70.2
11,COc1ccc(CNC(=O)C2=NN(c3ccc(C)cc3)C(=O)CN2)cc1,75
12,FC1(F)CCNCC12CCN(c1ccccn1)C2 (stereo unspecified),58.6
13,c1cnc(NC[C@H]2OC[C@@H]3CCN(Cc4cccnc4)C[C@@H]32)nc1,-37.6
14,O=C1CO[C@@H]2CN(Cc3nccs3)C[C@H]2N1Cc1ccncc1,-59.6
15,N#Cc1cccc(N2CCCC3(CNCCO3)C2)n1 (stereo unspecified),-104
16,CN(Cc1cccc(F)c1)C(=O)CN1CCCC1CCc1ccccc1 (stereo unspecified),75
17,Cc1ccc2c(n1)N(CCn1cccn1)CCN(CC1CC1)C2,77.6
18,CNC(C)Cc1ccccc1Sc1ccc(O)cc1 (stereo unspecified),88.2
19,c1ccc(O[C@@H]2CN(Cc3nccs3)[C@@H]3CCCO[C@@H]32)nc1,-4.8
20,Cc1ccc(CN2CCC3(CC2)CCN(Cc2ccoc2)CC3)cc1,92.7
21,O=C1N(Cc2ccc(Cl)cc2)CCC12CCCNC2 (stereo unspecified),85.4
22,Cc1c(CN2CCCC(C(=O)c3ccc(C(C)(C)C)cc3)C2)cnn1C (stereo unspecified),57.9
23,Cc1c(CNC2CCN(c3ccccc3OC(F)F)C2)cnn1C (stereo unspecified),71
24,COc1ccc(CNCc2ccnc(N3CCCC3)c2)c(OC)c1,73.6
25,Cc1nc(CN2CCO[C@H]3[C@@H](Oc4ccccn4)CC[C@@H]32)cs1,-47
26,Cc1cc(Br)cnc1NCCN1CCC(N(C)C)CC1,89.1

row,SMILES,INHIBITION [%]
1,CC(O)CN1CCC(CNCc2cccc(C(F)(F)F)c2)CC1 (stereo unspecified),83.1
2,CCc1noc(C(C)N2CCNCC2)n1 (stereo unspecified),-31.4
3,O=C(Cc1ccc(F)c(Br)c1)N1CCN(CCO)CC1,-1.34
4,CC(=O)N1CCC2(CN(CC3CCCC3)C2)C1,-99.3
5,CN1CCN(Cc2ccccc2CNC(=O)c2ccc(Cl)cc2F)CC1,77.2
6,CC(C)c1nccc(C2(c3ccccc3Cl)CCNCC2)n1,83.4
7,Cc1cccc(C)c1Nc1noc2c1CN(C(=O)c1cn(C)cn1)CC2,88.3
8,CC(C)(C)n1cc(C(=O)NCCCn2ccnc2)c2cccnc21,-3.93
9,COCC(=O)NC[C@H]1C[C@@H]2CCN1C[C@@H]2CN1CCc2ccccc2C1,-27.5
10,COc1cccc([C@@H]2CCN(Cc3c[nH]c(C)n3)C[C@H]2O)c1,-35.2
11,Fc1cccnc1O[C@@H]1CN(Cc2ccccn2)[C@@H]2CCCO[C@@H]21,-14
12,Cc1ccc(C(C)NCc2cn(CCC(N)=O)c3ccccc23)cc1C (stereo unspecified),82.8
13,COc1ccc(Cl)cc1CC(=O)N1CCN(CCO)CC1,-118
14,O=C(NCCN1CCCCC1)C(c1ccccc1)N1CCCC1 (stereo unspecified),80
15,CC1=N[C@@]2(CC[C@@H]3CNC[C@@H]32)C(=O)N1CC(C)C,-138
16,NC(=O)C1CN(C(=O)Nc2cc(Cl)cc(Cl)c2)CCO1 (stereo unspecified),84.9
17,O=C(Nc1ccc(Cl)cn1)c1cncc(C2CCNCC2)n1,70
18,Cc1cc(CN2CCC(CNS(=O)(=O)c3ccccc3F)CC2)c(C)o1,79.2
19,Cc1nc[nH]c1CN1CCCC12CCN(c1ccccn1)CC2,-15.3
20,COCCN1CCC2(COCc3c(C)nc(N(C)C)nc32)C1 (stereo unspecified),-49.6
21,COC(=O)c1cc(OCC2CCC2)cc(C(=O)N[C@@H]2CNCC[C@H]2O)c1,90.1
22,c1ccc(O[C@@H]2CC[C@H]3[C@H]2OCCN3Cc2ccsc2)nc1,-77.6
23,Cc1cc(CC(C)NC2CCN(CC(C)C)CC2)[nH]n1 (stereo unspecified),-57.2
24,Clc1ccc(-c2ccc(C3CNCCO3)nc2)cc1 (stereo unspecified),85.9
25,Nc1cc(-c2cccc3c2CCNC3)ncn1,-47.8
26,COc1ccc(NC(=O)Cn2nc(C)c(C(C)=O)c2C)cc1,89.7

row,SMILES,INHIBITION [%]
1,O=C(O)[C@H]1CN(Cc2ccccc2)C[C@@H]1C(=O)c1ccccc1,-40.5
2,O=C1O[C@@H]2CN(Cc3ccsc3)C[C@@H]2N1Cc1ccccn1,-67.9
3,CCOCC(O)CN1CCN(C(=O)Cc2ccccc2Cl)CC1 (stereo unspecified),-121
4,CC(C)CN1CCC2(CC1)C(=O)Nc1ccc(C(=O)NC(C)C)cc12,-39.5
5,CCCC(=O)N1CCC2(CC1)OCCO2,-40.8
6,c1cncc(OC[C@@]23CCC[C@@H]2CN(C2CCOCC2)C3)c1,3.99
7,Cc1cc(CN2CCN3C[C@H](c4ccccc4)[C@@H](CO)[C@H]3C2)on1,-81.4
8,Cc1ccccc1N1CCCN(CC2(O)CCCNC2)CC1 (stereo unspecified),87.7
9,O=C(N[C@@H]1CN[C@H]2CCCO[C@H]21)c1cccnc1,-128
10,O[C@]12CCNC[C@H]1CN(c1ccnc3ccccc13)CC2,92
11,O=C(c1cscn1)N1CCC2(CN(Cc3ccncc3)C2)C1,-48
12,O=C(Cn1ccc2ccc(Br)cc21)NC[C@@H]1CCCN2CCCC[C@H]12,79.3
13,Cc1cc2n(n1)CC(CNC1CCN(Cc3ccccc3C)CC1)CN2 (stereo unspecified),71
14,c1cc(N2CCC(CN3CCOCC3)CC2)c2sccc2n1,92.3
15,c1cncc(N2CC[C@@H]3CN(CC4CC4)C[C@@H]3C2)c1,6.94
16,CCOC(=O)C1(Cc2ccccc2)CCCN(Cc2nccn2CC)C1 (stereo unspecified),71.1
17,Cc1cc(F)ccc1CN1CCC(O)(CN2CCCCC2)C1 (stereo unspecified),78.8
18,O=C1OCCC1N1CCN(C(=O)Cc2ccccc2Cl)CC1 (stereo unspecified),-47.5
19,CN1CCO[C@@H]2CN(C(=O)c3ccc4ncccc4c3)CC[C@@H]2C1,-46.1
20,Cc1nc(-c2cccc(N3CCC(N4CCCC4)CC3)c2)cs1,71.6
21,Clc1ccc(-n2nnnc2C2(NCc3ccco3)CCCCC2)cc1,5.42
22,COCCN1CCC2(CC1)C(=O)Nc1ccc(C(=O)NC(C)C)cc12,-102
23,O=C1CC[C@@H]2[C@@H](CCN2Cc2ccccn2)N1CC1CC1,-65.4
24,COCCN1CCC2(CC1)CC(NCc1ccc(C)s1)c1ccccc12 (stereo unspecified),77.2
25,O=C(Nc1nccs1)C1CCCN1Cc1ccccn1 (stereo unspecified),93.7
26,Cc1cccc(C2(NCCCS(C)(=O)=O)CCCC2)c1,88.9

row,SMILES,INHIBITION [%]
1,Cc1noc(C)c1CN1C[C@@H](OCC(=O)N(C)C)[C@H]2OCCC[C@H]21,-76.4
2,CN1CCO[C@H]2CN(C(=O)c3ccoc3)C[C@H]21,-144
3,CC(C)N1CCN(C)C2(CCN(C(=O)c3ccnnc3)CC2)C1=O,-37.3
4,CN1CCCC(Cc2cncc(Br)c2)CC1 (stereo unspecified),-65
5,Cc1c(C2SCC(=O)Nc3c2c(O)nn3C2CCCCC2)cnn1C (stereo unspecified),-53.5
6,O=C1[C@H]2CN(Cc3ccncc3)C[C@H]2CN1c1ccsc1,-92.9
7,CN(C)c1ncc2c(n1)C1(CCN(Cc3cccnc3)C1)COC2 (stereo unspecified),-4.75
8,CC(C)CN1CCC2(CC1)CN(C(=O)C(C)C)C2,-69.1
9,Cc1ccc(CN2C[C@@H]3CCN(Cc4ccncc4)C(=O)[C@H]3C2)s1,-13.4
10,c1cc(CN2CCO[C@H]3[C@H](OCC4CCCC4)CC[C@@H]32)ccn1,-71.1
11,CN1CCN(Cc2ccoc2)Cc2cccnc21,-116
12,Cc1cc(CN2C[C@@H]3COC[C@]3(c3nnc(C)o3)C2)no1,-26.2
13,c1cc(CN2CCOCC3(CCN(C4CCOCC4)C3)C2)ccn1 (stereo unspecified),-38.5
14,COc1ccccc1CNC(C)c1ccc(-n2ccnc2)cc1 (stereo unspecified),78.4
15,CN(C)C(=O)CN1C[C@H]2CC[C@@H](C1)N(Cc1c(Cl)cncc1Cl)C2,-33.6
16,CC(C)c1cc(C(=O)N2CCCC3(CCNC3)C2)no1 (stereo unspecified),-75.8
17,c1cnc(N2CC[C@@H]3[C@@H]2CCN3Cc2cccs2)nc1,-56.7
18,c1ccc(CN2CCC3(CC2)CCN(Cc2cccs2)C3)nc1,54.8
19,O=C(NC[C@H]1C[C@@H]2CCN1C[C@@H]2CN1CCCCC1)Nc1ccccc1,-34.9
20,Nc1nc(N)c2c(n1)OC1(CCN(Cc3nccs3)C1)C2 (stereo unspecified),-96
21,CCN1CCC2(CC1)C(=O)Nc1ccc(C(=O)NC)cc12,-38.9
22,COc1ccc(C)cc1CC(=O)N1CCN(CC(C)O)CC1 (stereo unspecified),-34.3
23,CC[C@H](N)Cn1nc(-c2cccs2)oc1=O,-186
